Experimental data published in the supplement of paper PMC6555819.

System: VDR:RXRa (NR concentration 270 nM, RXRa partner concentration 90 nM)
Assay: PBM binding z-score (relative to random genomic background probes); higher = stronger binding; sequences stand for … in GC…GCGATTGACAGCGTAGAATGAAGG
Experimental: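 Protein-binding microarray (Agilent 4x180K custom design, double-stranded 60-nt probes: 5' GC cap, 34-nt variable region, 24-nt constant primer region; full probe sequence given). Purified or IVT nuclear receptor:RXRα heterodimers (3:1 NR:RXRα, mostly 270:90 nM) or homodimers were incubated for 1 h in PBS with 2% milk and no ligand, then detected with Alexa488 antibodies. Fluorescence from o1-orientation probes (~5 replicates averaged) was converted to z-scores against 500 random hg19 background probes. Variable regions are seed direct-repeat (DR0–DR5) sites, all their single-nucleotide variants and half-site ablations.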

Sequence | PBM binding z-score
CTATGTAGGTTAAGGGGATCATTCAGTTTGAAAG | 2.59
CGAACTAGGTTACCAGGACAGTGAAGAGGTTGGA | -0.164
TCGAGTAGGTTCCGGGGGCATTCAGGGATGAAGA | 2.54
ATATGTAGGATATCGGGTCATTCAGTTTGCGCAT | 4.94
CCGAGTAGGTTACGAGCGGGCATTCAGTGCGAAT | 0.355
CGAACTAGGTCACCAGGACACTGAAGAGGTTGGA | 2.56
CTCGAAAGGTCGGTTGAGGTGAGTAAACGGATAA | 2.11
TCGAGTCGGTTACGGGGGCATTCAGGGATGAAGA | 2.73
CCGAGTAGGTTACGGGGGGGCATTCAGTGCGAAT | 5.49
CGAACTAGGTCACCAGGACAGTGGAGAGGTTGGA | 1.99
TAGCCTAGGTCATTCAGGGGTCAGTATAGAAAGC | 6.03
TAGCCTAGGTTATGCGGGCCAGTATAGTGTCGGC | -0.0997
CCTTGCGGGTCACTGACAGGTTATAGCATTTGGA | 3.13
ATATGTAGGTTAAGGTCATTCAGAAAGTAGGGAA | 4.69
CGGACTAGGTCACCAGGACAGTGAAGAGGTTGGA | 1.54
ATCGTAAGGTCGTGAGGTGAGTATACAGAAAGGC | 2.8
ACATGTAGGTTAGGGTCATTCAGAAAGTAGGGAA | 4.52
GCTCGGGGGACAAGGTCAGAGCTTTGTCCGTAGA | 3.07
AGAATGAGGTTAGCAAAGATCAGGGAAACGCTTG | 0.322
CCGAGTAAGTTACGAGGGGGCATTCAGTGCGAAT | 3.83

Sequence | PBM binding z-score
CGACCTAGGTCACCAGGACAGTGAAGAGGTTGGA | 2.68
AGAATGAGGTTAACAAAGATCAGGGAAACGCTTG | 1.71
CAAACTAGGTCACCGTAAGGTCAAAGTCCGCATG | 6.28
TGTCAAAGCTCAAAGGTAACGTAAGTATCCACAC | 0.171
TCGAGTAGGTTTCGGGGGCATTCAGGGATGAAGA | 2.7
CTATGTAGGTTAAGGGGGTGATTCAGTTTGAAAG | 3.99
CCTAGTTGGTCAAGGTCTCACACGCTATAGGTAC | 0.578
AGTCAAAGTTCAGGACGAGGTAATGTAAAGCACG | 3.07
GCTGCTAGGTCAACTGATGGTCAGCTAGAGCTCG | 1.5
CGAACTCGGTCACCAGGACAGTGAAGAGGTTGGA | 1.87
CCGAGTGGGTTACGAGGGGGCATTCAGTGCGAAT | 5.13
CGAACTATGTCAAAGGACAGTGAAAGGCGACGTA | -0.0394
CGAACTAGGTCAAAGGACGGTGAAAGGCGACGTA | 1.12
TCGAGTAGGTTACGGCGGCATTCAGGGATGAAGA | -0.251
GTACCAAGGTGAATAGGTCGTTGATGAGTAGGCG | 0.95
ATCGAAACGTCGTGAGGTGAGTATACAGAAAGGC | -0.25
CTTAGTTGGTCAGGAGGTCACACACCGGATATGA | 3.78
CGTCCAAGGTCAGCAGGTGAGTGAAAGCGACGTG | 2.67
CCTACTGGGCCAAAGGCCATTGATTCCAATGCTC | -0.327
CGGAGTAGGTTACGAGGGGGCATTCAGTGCGAAT | 5.44
